Screening results (PubChem)
D1 antag = blocks dopamine activation of the human D1 receptor | P21728 | HEK293 TREx D1 cells, calcium flux, dopamine EC80; stronger effect = lower value | activity change, negative = inhibition, % at 10 µM | 3.2% of 360,000 active | AID 504652; in the data active means activity change below about -30%; further: on the % scale 0 is the no-effect control and ±100 the full control effect
Target sequence (P21728 whole entry, looked up): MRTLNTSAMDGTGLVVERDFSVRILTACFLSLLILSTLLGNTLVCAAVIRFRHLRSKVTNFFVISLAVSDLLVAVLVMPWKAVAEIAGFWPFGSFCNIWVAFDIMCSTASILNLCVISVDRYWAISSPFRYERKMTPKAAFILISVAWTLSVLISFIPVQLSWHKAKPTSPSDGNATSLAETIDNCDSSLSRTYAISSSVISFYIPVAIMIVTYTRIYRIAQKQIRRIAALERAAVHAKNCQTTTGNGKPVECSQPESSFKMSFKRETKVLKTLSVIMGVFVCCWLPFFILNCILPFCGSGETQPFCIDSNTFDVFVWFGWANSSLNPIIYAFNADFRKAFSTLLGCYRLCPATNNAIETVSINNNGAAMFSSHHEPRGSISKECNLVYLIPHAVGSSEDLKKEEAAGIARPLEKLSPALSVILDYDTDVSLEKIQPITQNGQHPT
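After overnight tetracycline induction at 30 C, force-coupled D1 HEK293 cells took up a no-wash calcium dye at room temperature. Compounds were added and monitored 180 s, and the response to EC80 dopamine was then recorded.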
D1 agonist = activates the human D1 dopamine receptor; HEK293 T-REx D1 cells, calcium flux, agonist mode; 1% of 360,000 active; P21728; activation, % at 2 µM; further: 0% is about no effect
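Tetracycline-induced HEK293 TREx D1 cells, force-coupled to calcium signalling, were dye-loaded with a no-wash calcium kit. Compound was pin-added after a 10 s baseline. Fluorescence was read kinetically at 1 cycle/s for 180 s, with calcium rises flagged as agonism.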
D1 PAM = enhances dopamine response at the human D1 receptor | HEK293 TREx D1 cells, calcium flux, dopamine EC20 potentiation | potentiation, % at 10 µM | 0.036% of 360,000 active; in the data active means potentiation above about 30%; further: 0% is about no effect
LDHA block = blocks human lactate dehydrogenase A | activity change, % (values are at about 110 or 230 µM) | AID 1347041 | 0.15% of 480,000 active | P00338 | purified LDHA, NADH/diaphorase-resazurin fluorescence; stronger effect = lower value; in the data active means activity change below about -30%;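 further: plate controls were DMSO wells for no effect and wells without enzyme for full effect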
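LDH5 2 nM; NADH 0.06 mM, pyruvate 0.2 mM; 200 mM Tris pH 7.4, EDTA, Tween-20; 5 min RT. Detection: diaphorase 0.133 mg/mL + resazurin 37 µM, fluorescence ex540/em590 at 0 and 20 min; normalized to enzyme-free and DMSO wells.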
TRHR enhancer = allosteric enhancers of human TRH receptor; P34981; enhancement, % at 2 µM; 0.66% of 360,000 active; TRHR cells, fluo-8 calcium fluorescence, EC20 TRH enhancement; AID 493056; in the data active means enhancement above about 30%; further: 0% is about no effect
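TRHR-expressing cells loaded with fluo-8 calcium dye were read kinetically (ex 480/em 530) during compound addition, then stimulated with an EC20 of TRH (10 nM final). Enhancement of the Gq-mediated intracellular calcium response was scored.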
TRHR agonist = activates the human TRH receptor. P34981. TRHR cells, calcium flux fluo-8, FDSS agonist mode. activation, % at 2 µM. 0.18% of 360,000 active; further: 0% is about no effect
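Read-out: compound-evoked intracellular calcium rise in TRHR cells, fluo-8 dye, kinetic FDSS fluorescence at 1 s/cycle following a 10-cycle baseline. Cells cultured overnight before dye loading (30 min–1.5 h, RT).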
The depositor's hits bear a star. This is a sample that favours compounds with a hit; in the whole collection about 3.6% have one here. Unless noted, no stated cut-off is given here; in the data, active means activation above about 30%; inactive means the rest.

For Cc1cc2c(c(=O)n1Cc1ccc3c(c1)OCO3)C(c1cccnc1)C(C#N)=C(N)O2 (stereo unspecified) the results were D1 antag -90.2*, D1 agonist 1.8, D1 PAM -6.2, LDHA block 6.4, TRHR enhancer -0.5 and TRHR agonist 0.0.
For Fc1ccc2nc(N3CCOCC3)sc2c1 the results were D1 antag -9.9, D1 agonist 2.9, D1 PAM 0.6, LDHA block -2.3, TRHR enhancer 6.3 and TRHR agonist -0.5.
`CN1C(=S)N(c2cccnc2)C(=O)/C1=C\c1ccc(N(C)C)cc1` gave D1 antag -13.0, D1 agonist 91.4*, D1 PAM -3.4, LDHA block 5.6, TRHR enhancer -2.9 and TRHR agonist 29.1.
For Cc1nc(C23CC4CC(CC(C4)C2)C3)co1 the results were LDHA block -1.8.
Screening O=C(Nc1cccc(-c2nc3ccccc3s2)c1)c1cc(-n2cnnc2)ccc1Cl returned D1 antag -6.3, D1 agonist 2.9, D1 PAM -5.1, LDHA block -4.1, TRHR enhancer -7.8 and TRHR agonist 0.1.
CC1(C)CC(=O)C(=Cc2cn(-c3ccccc3)nc2-c2ccc(Cl)cc2)C(=O)C1 was read as D1 antag -7.5, D1 agonist 59.5*, D1 PAM -5.4, LDHA block -4.0, TRHR enhancer -8.0 and TRHR agonist -0.8.
Screening Cc1cc(Cl)ccc1NC(=O)Cc1c[nH]c2ccccc12 returned LDHA block -2.2.
`Cc1ccc(S(=O)(=O)N2CCOCC2)cc1NC(=O)COC(=O)CCC(=O)c1ccc(F)cc1` gave D1 antag -30.9*, D1 agonist 4.1, D1 PAM -7.1, LDHA block -6.8, TRHR enhancer 7.2 and TRHR agonist -0.3.
For O=C(NCc1ccc(Cl)cc1)c1ccc(OCC2CCCO2)cc1 (stereo unspecified) the results were D1 antag -14.0, D1 agonist 3.7, D1 PAM -4.7, LDHA block -6.5, TRHR enhancer -4.7 and TRHR agonist -0.1.
Screening CC(Nc1cc(N2CCNCC2)ccc1[N+](=O)[O-])c1ccccc1 (stereo unspecified) returned D1 antag 3.1, D1 agonist 41.6*, D1 PAM -1.8, LDHA block -3.2, TRHR enhancer 1.9 and TRHR agonist -0.7.
COc1cccc(-n2c(SC)nnc2-c2cnccn2)c1 was read as D1 antag -45.3*, D1 agonist 1.4, D1 PAM -2.2, LDHA block -0.5, TRHR enhancer -5.9 and TRHR agonist -0.2.
For Cc1cc(NS(=O)(=O)c2ccc(NC(=O)/C=C/c3ccc(Br)cc3)cc2)no1 the results were D1 antag -5.8, D1 agonist 4.7, D1 PAM 0.5, LDHA block -12.0, TRHR enhancer 4.3 and TRHR agonist 0.1.
`CCn1ccc2cc(S(=O)(=O)N3CCCN(C(=O)Nc4ccc(C)c(F)c4)CC3)ccc21` gave D1 antag -30.6*, D1 agonist 2.4, D1 PAM -3.4, LDHA block -2.6, TRHR enhancer -8.5 and TRHR agonist -0.4.
CSc1ccc(C2NC(=O)CCC2[N+](=O)[O-])cc1 (stereo unspecified) was read as D1 antag -32.8*, D1 agonist 1.3, D1 PAM -1.8, LDHA block -9.5, TRHR enhancer 3.5 and TRHR agonist 0.1.
`COc1ccc(C(=O)c2sc3nc(-c4ccc(F)cc4)ccc3c2N)cc1` gave D1 antag -13.3, D1 agonist 16.6, D1 PAM -2.3, LDHA block 1.5, TRHR enhancer 2.1 and TRHR agonist 1.1.
For Clc1ccc2c(Cl)cc[n+](CCC3CCCCC3)c2c1 the results were LDHA block -36.1*.
Cc1ccc(-c2cc(-c3ccc(F)cc3)nc(N)c2C#N)o1 was read as D1 antag -59.5*, D1 agonist 2.3, D1 PAM -7.6, LDHA block 5.2, TRHR enhancer 1.1 and TRHR agonist 0.9.
Screening COC1=C/C(=C/c2c(N)n3cc(C)sc3nc2=O)C=CC1=O returned D1 antag 4.5, D1 agonist 30.3*, D1 PAM -4.0, LDHA block 7.4, TRHR enhancer 14.8 and TRHR agonist 8.5.
For NC(=O)c1ccc(NC(=O)c2cn(Cc3ccccc3)nc2-c2ccc(Cl)cc2)cc1 the results were LDHA block 0.6.
